# Assay results published in PubChem BioAssay AID504465 (National Center for Advancing Translational Sciences (NCATS), 2011).
# Out of some 2,100 compounds screened, about 210 (10%) were called active. Not shown: some 53% with an inconclusive outcome. Calls follow the shape of the dose curve; as a rule, active = well fitted inhibition curve with a large enough effect; inconclusive = small, poorly fitted or top-dose-only effect, or effect the other way; inactive = no such curve, though single readings can be large or run the other way. The list shows a part of the results.
# Assay: IN Cell qHTS Assay for Inhibitors of the mTORC1 Signaling Pathway in MEF (Tsc2-/-, p53-/-) Cells: Sytravon; also: nearly all actives have a fitted effect of over 60% in size
# Details: phospho-rpS6 immunofluorescence, 24 h; series mostly up to 38.3 µM; activity, negative = inhibition: at the top concentration
# Method in brief: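 Immunofluorescence of rpS6 phosphorylation (Ser235/236) in mouse embryonic fibroblasts lacking Tsc2 and p53, after 24 h compound exposure; Hoechst-normalized signal imaged, each well scored as % active cells relative to rapamycin (7.5 nM) and DMSO controls.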
# Potency is read from the fitted curve at half-maximal effect.
Compound,"activity, negative = inhibition",Potency
CCC(C)NC(=O)c1ccc2c(c1)N=C(C)c1cc(C)ccc1S2 (configuration not stated),0.833% (inactive),
Cc1cc(C)c2c(CC(=O)N(Cc3ccc(N(C)C)cc3)Cc3ccco3)coc2c1,,6.56 µM (active)
COc1cc(C(=O)CC2(O)C(=O)N(Cc3ccccc3Cl)c3ccccc32)cc(OC)c1OC (configuration not stated),,0.147 µM (active)
Cc1ccc(N2CC(C(=O)NCCS(=O)(=O)N3CCN(c4ccccc4F)CC3)CC2=O)cc1 (configuration not stated),1.3% (inactive),
CCOC(=O)c1c(NC(=O)c2ccc(S(=O)(=O)N3CCC(C)CC3)cc2)sc2c1CCN(CC)C2,6.25% (inactive),
CCOC(=O)Cn1c(=O)n(-c2ccccc2OC)c2nc(-c3ccccc3F)nc(C(N)=O)c21,-2.08% (inactive),
COc1cc(NC(=O)Cn2ccc3ccccc3c2=O)cc(OC)c1OC,-20.1% (inactive),
CCOC(=O)c1cc(-c2ccccc2)n(CCC(=O)Nc2ccc(C(F)(F)F)cc2)c1C,0% (inactive),
COc1ccc(-c2cc(NCc3ccc(C)cc3)n3cnnc3n2)cc1,-18.2% (inactive),
COc1ccc(S(=O)(=O)Nc2ccc3oc4c(c3c2)CCCC4)cc1,-24% (inactive),
CCOc1ccc(-n2nc3ccc(NC(=O)c4ccc(-c5cccc(Cl)c5)o4)cc3n2)cc1,,13.1 µM (active)
Cc1ccc(S(=O)(=O)Nc2cccc(-c3ccc(N4CCC(C)CC4)nn3)c2)s1,1.3% (inactive),
CCOc1ccc(-n2c(-c3ccccc3)c(C)n3c4c(=O)n(C)c(=O)n(C)c4nc23)cc1,-5.32% (inactive),
COc1ccc2nc(NC(=O)c3nc(S(=O)(=O)Cc4ccccc4)ncc3Cl)sc2c1,,5.85 µM (active)
COc1ccc2c(c1)CC(C(=O)Nc1cc(Cl)ccc1C)CO2 (configuration not stated),-4.95% (inactive),
CCN(CC)S(=O)(=O)c1ccc2c(c1)N(CC(=O)NCCCN1CCN(c3cc(C)ccc3C)CC1)C(=O)CO2,0% (inactive),
Cc1ccc(C)c(NC(=O)CSc2cn(CC(=O)N3CCCC3)c3ccccc23)c1,-2.42% (inactive),
COc1ccccc1Nc1cc(C(=O)NCCCN(C)C2CCCCC2)c2ccccc2n1,,1.65 µM (active)
CCOC(=O)c1nc(Nc2ccc(C(=O)OC(C)C)cc2)c2ccccc2n1,18.7% (inactive),
Cc1ccccc1Cn1cc(NC(=O)c2cc(-c3ccc(Cl)cc3)on2)cn1,-3.51% (inactive),
CC1CCCCN1S(=O)(=O)c1ccc(C(=O)Nc2sc3c(c2C(N)=O)CC(C)(C)NC3(C)C)cc1 (configuration not stated),6.25% (inactive),
Oc1ccccc1-c1nc(-c2cccs2)c(-c2cccs2)[nH]1,-1.5% (inactive),
COc1cc(/C=C/c2nc(C#N)c(N3CCCCCC3)o2)cc(OC)c1OC,-24.2% (inactive),

Compound,"activity, negative = inhibition",Potency
COc1ccc(-c2cc(C(=O)Nc3ccc4c(c3)OCO4)no2)cc1,-7.44% (inactive),
Cc1ccc(NC(=O)c2cc(S(=O)(=O)NCCC3=CCCCC3)ccc2F)cc1C,6.25% (inactive),
CC(=O)c1cccc(NS(=O)(=O)c2ccc3[nH]c4c(c3c2)CCCCC4)c1,1.08% (inactive),
COc1cccc(-c2noc(CCCC(=O)NCc3ccco3)n2)c1,-11.3% (inactive),
Cc1ccc(NC(=O)c2c(C)oc3ccc(O)c(CN4CCCCC4)c23)c(C)c1,-4.63% (inactive),
CC(C)CC(=O)Nc1cc(-c2ccccc2F)nn1-c1ccccc1,18% (inactive),
O=C(NCCSc1c(-c2ccc(F)cc2)[nH]c2ccccc12)c1ccc(S(=O)(=O)N2CCOCC2)cc1,4.61% (inactive),
CCOc1ccc(-c2c(C)nn3c(C)c(C(=O)Nc4cccc(Cl)c4C)cnc23)cc1OCC,-10.9% (inactive),
Cc1ccccc1OCCn1c(=N)n(C(C)C)c2ccccc21,,9.27 µM (active)
CC(C)(C)c1ccc(OCC(=O)NCC2(N3CCOCC3)CCCCC2)cc1,-38.2% (inactive),
CCc1cnc2c(c1SCC(=O)NCc1ccccc1)c(=O)n(C)c(=O)n2C,0.735% (inactive),
COc1ccc(Nc2c3c(nc4ccc(NC(=O)/C=C/c5cc(OC)c(OC)c(OC)c5)cc24)CCCC3)cc1OC,,1.47 µM (active)
CCC1=Nc2cc(C(=O)NCc3ccccc3Cl)ccc2Sc2ccc(C)cc21,0% (inactive),
O=C(NCc1ccccc1)c1nc(S(=O)(=O)Cc2ccccc2)ncc1Cl,,18.5 µM (active)
CCOc1ccccc1CNC(=O)CCn1c(=O)c2cccn2c2ccc(F)cc21,-5.8% (inactive),
O=C(NCCc1ccccc1)c1ccc(Cn2c(SCc3ccccc3)nc3cccnc32)cc1,-23.6% (inactive),
CC(C)(C)c1ccc(Oc2nc3ccccn3c(=O)c2/C=C(\C#N)c2nc3ccccc3[nH]2)cc1,16.3% (inactive),
O=C(Cn1cc(SCc2cccc(C(F)(F)F)c2)c2ccccc21)N1CCCCCC1,-22.9% (inactive),
COc1ccc(Cn2c(C(=O)O)c(CNCc3ccccc3F)c3ccc(OC)cc32)cc1,-12.4% (inactive),
CCn1ccc2cc(S(=O)(=O)N3CCCN(C(=O)NCC(C)C)CC3)ccc21,-7.24% (inactive),
CCc1ccc(-n2nc(C)c3c(C(=O)Nc4cc(OC)cc(OC)c4)cc(C)nc32)cc1,-0.926% (inactive),
Cc1c(C(=O)Nc2cccc(F)c2)oc2c1-c1nn(Cc3c(F)cccc3Cl)cc1CC2,-85.4% (inactive),
COc1ccc(CCNC(=O)CCc2cn(Cc3ccc(F)cc3)c3ccccc23)cc1OC,-22.2% (inactive),

Compound,"activity, negative = inhibition",Potency
COc1ccc(C(=O)Nc2cccc(-c3cn4ccsc4n3)c2)cc1OC,-19.6% (inactive),
Cc1ccc(NC(=O)c2cc(S(=O)(=O)NCCC3=CCCCC3)ccc2F)cc1F,6.25% (inactive),
Cc1ccccc1Cn1c(CN2CCC(C(=O)NCCN(C)C)CC2)cc2ccccc21,,11.7 µM (active)
COc1cccc(C2C(C(N)=O)=C(C)Nc3nc(CCCO)nn32)c1 (configuration not stated),-9.38% (inactive),
CCOC(=O)C1CCCN(C(=O)Cn2c(=O)cc(C)c3c(C)nn(C)c32)C1 (configuration not stated),-0.372% (inactive),
COc1ccc(Nc2cc(C(=O)NCCCN(C)Cc3ccccc3)c3ccccc3n2)cc1OC,0% (inactive),
Cc1noc2ncnc(N3CCN(c4ccccc4F)CC3)c12,-0.0728% (inactive),
COc1ccccc1NCc1cccn1-c1nnc(N2CCOCC2)s1,-15% (inactive),
COc1cccc(-c2ccc3c(N)c(C(=O)c4ccc(Cl)cc4)sc3n2)c1,,10.4 µM (active)
CSc1ccc(CCNC(=O)C(C)n2nc(C)c3sc4ccccc4c3c2=O)cc1 (configuration not stated),,1.17 µM (active)
COc1ccc(-c2ccc3c(N)c(C(=O)Nc4cccc(C)c4)sc3n2)cc1,,13.1 µM (active)
CCOc1cc(CNC(=O)c2ccc(C)c(NC(=O)c3nsc4ccccc34)c2)ccc1OC,-1.04% (inactive),
Cc1ccc(-c2nc3ncccc3o2)cc1NC(=O)COc1ccc(C(C)C)cc1,-20.9% (inactive),
CCc1ccc(CNC(=O)Cn2nc(-c3ccc(C)cc3)ccc2=O)cc1,6.25% (inactive),
COc1ccccc1CNC(=O)CCCn1c(=O)c2ccccc2n(Cc2ccc(F)cc2)c1=O,-2.57% (inactive),
CCCc1ccc(C2Sc3ccccc3NC3=C2C(=O)c2ccccc23)cc1 (configuration not stated),-13.1% (inactive),
CCOc1ccc(CNC(=O)C2CCN(S(=O)(=O)c3ccc4c(ccn4C)c3)CC2)cc1,0.0324% (inactive),
Cc1ccc2c(CNCCc3ccc(Cl)cc3)c(C(=O)O)n(Cc3ccc(F)cc3)c2c1,-16.1% (inactive),
Cc1cccc(Nc2nc(Nc3cccc(C)c3)nc(N3CCOCC3)n2)c1,,1.47 µM (active)
COc1ccc(NC(=O)CSc2nc(-c3ccco3)cc(C(F)(F)F)n2)cc1Cl,-5% (inactive),
Cc1ccc(C)c(CN2CCC(CNC(=O)Nc3ccc(Br)cc3F)CC2)c1,,14.7 µM (active)
CCCN1C(=O)c2[nH]nc(-c3ccccc3O)c2C1c1cccc(OCc2ccccc2)c1 (configuration not stated),-14.6% (inactive),
CCCc1nn2c(=O)cc(COC(=O)c3cccc(NC(=O)c4ccc(OCC)cc4)c3)nc2s1,0% (inactive),

Compound,"activity, negative = inhibition",Potency
Cc1cccc(N2CCN(C(=O)Cn3nc(Cc4cccnc4)c4ccccc4c3=O)CC2)c1C,-14.4% (inactive),
COc1ccc(-c2nn(C)c3sc(C(=O)Nc4cccc(F)c4)cc23)cc1OC,0% (inactive),
COc1ccc(N2CC(c3nc(-c4cc(OC)c(OC)c(OC)c4)no3)CC2=O)cc1Cl (configuration not stated),-1.67% (inactive),
O=C(Nc1cc(Cl)cc(Cl)c1)c1ccc(F)c(S(=O)(=O)NC2CCCCC2)c1,6.25% (inactive),
CCCN(CCC)CCCNC(=O)c1cc2c(-c3ccc(Cl)cc3)nn(C)c2s1,,2.61 µM (active)
O=C(CC1(O)C(=O)N(CCc2ccccc2)c2ccc(Br)cc21)c1ccccc1O (configuration not stated),,20.7 µM (active)
CCC(=O)Nc1cc(-c2nc3cc(C)cc(C)c3o2)ccc1C,-20.3% (inactive),
Cc1ccc(CN2C(=O)C(=O)c3cc(Br)cc(C)c32)cc1,,5.85 µM (active)
COc1cccc(NC(=O)CSc2c3c(nc4ccccc24)CCCC3)c1,-76.4% (inactive),
CCOc1ccc(-c2cc(CCCC(=O)NCCc3ccc(OC)c(OC)c3)no2)cc1,-10% (inactive),
CSc1cccc(Nc2cc(C(=O)NCCCN(Cc3ccccc3)C(C)C)c3ccccc3n2)c1,0% (inactive),
Cc1c(C(=O)OC2CCC(C)CC2)[nH]c2c1C(=O)CC(c1ccc(F)cc1)C2 (configuration not stated),-18.9% (inactive),
COc1ccc(NC(=O)c2sc3nc(-c4ccc(OC)cc4)cc(C(F)(F)F)c3c2N)cc1,15.3% (inactive),
COc1ccccc1Nc1nn2c(=O)c3ccc(C(=O)NCCc4ccccc4)cc3nc2s1,-11.5% (inactive),
CCOC(=O)c1c(C)[nH]c(CCC(=O)NCc2ccc(OC)cc2OC)c1C,12.9% (inactive),
CCOC(=O)c1c(C)oc2ncnc(Nc3cc(Cl)ccc3OC)c12,-1.76% (inactive),
O=C(NCc1ccc(Cl)cc1Cl)c1cccc(N2CCCS2(=O)=O)c1,19% (inactive),
COc1cc(C2CC(=O)c3c([nH]c(C(=O)OC4CCCCC4)c3C)C2)cc(OC)c1OC (configuration not stated),-21.9% (inactive),
CCN(CCCNC(=O)c1cc2c(=O)[nH]c3ccccc3c2s1)c1ccccc1,-22.3% (inactive),
Cc1ccccc1Nc1c(-c2c[nH]c3ccccc23)nc2cccc(C)n12,-70% (inactive),
CCN1CCN(CCCNC(=O)c2cc3c(s2)-c2c(C)cccc2OC3)CC1,,14.7 µM (active)
Cc1cc(C)cc(OCC(=O)Nc2ccc(-c3nc4ncccc4o3)cc2C)c1,-21.9% (inactive),
O=C(Nc1ccc2oc(-c3ccc4ccccc4c3)nc2c1)c1cc(Br)ccc1Cl,,16.5 µM (active)
